Screens: PubChem BioAssay, National Center for Advancing Translational Sciences (NCATS)
BLM helicase inh = inhibitors of human Bloom syndrome helicase BLM; Potency, µM (doses to about 56.1 µM), for inactives: top-dose activity change, negative = inhibition, usual class: inhibitors; recombinant BLM DNA unwinding, fluorescence dequenching; AID 2528; actives 0.2% (n = 350,000);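 also: plate controls were vehicle for no effect and no enzyme for full effect; nearly all actives have a fitted effect of over 35% in size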
APEX1 inh = inhibitors of human APE1 endonuclease; P27695; recombinant APE1, TAMRA/BHQ-2 abasic DNA cleavage fluorescence; Potency, µM (doses to about 65.8 µM), inactives show top-dose activity change, negative = inhibition, usual class: inhibitors; actives 0.35% (n = 350,000); AID 2517;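 also: plate controls were vehicle for no effect and reference inhibitor for full effect; nearly all actives have a fitted effect of over 55% in size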
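Compound pre-exposure to 0.75 nM APE1, 15 min at ambient temperature. Reaction initiated with 50 nM TAMRA/BHQ-2 THF substrate, read immediately in kinetic mode, 525 nm excitation, 598 nm emission.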
JMJD2E inh = inhibitors of human JMJD2E histone demethylase. B2RXH2. JMJD2E catalytic domain, FDH-coupled NADH fluorescence (FDH is formaldehyde dehydrogenase). Potency, µM (highest dose often 57.1 µM), inactives show top-dose activity change, negative = inhibition, hits mostly inhibitors. actives 1.6% (n = 230,000). AID 2147; active = well fitted inhibition curve with a large enough effect, not every such curve was filed as active; inconclusive = small, poorly fitted or top-dose-only effect, or another doubt; inactive = no such curve, though single readings can be large or run the other way;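 also: 0% = wells with enzyme and -100% = buffer wells without enzyme; nearly all actives have a fitted effect of over 50% in size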
Target sequence (B2RXH2 1-337 limits assumed): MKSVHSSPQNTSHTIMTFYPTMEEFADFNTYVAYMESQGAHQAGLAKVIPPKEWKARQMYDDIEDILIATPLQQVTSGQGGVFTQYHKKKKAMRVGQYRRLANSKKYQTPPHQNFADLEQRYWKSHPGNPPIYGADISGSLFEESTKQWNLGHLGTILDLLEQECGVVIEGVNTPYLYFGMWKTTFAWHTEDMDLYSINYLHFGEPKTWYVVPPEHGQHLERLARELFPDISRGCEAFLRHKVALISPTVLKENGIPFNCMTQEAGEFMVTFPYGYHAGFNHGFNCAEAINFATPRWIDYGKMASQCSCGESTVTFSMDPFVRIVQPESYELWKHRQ
RECQ1 inh = blocks DNA unwinding by human RECQ1. P46063. RECQ1 DNA unwinding, red fluorescence kinetic read. Potency, µM (series often up to 57.3 µM), inactives show top-dose activity, negative = inhibition, actives largely listed as inhibitors. actives 0.54% (n = 240,000). AID 2549;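 also: plate controls were vehicle for no effect and no enzyme for full effect; nearly all actives have a fitted effect of over 30% in size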
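RECQ1T1 50 nM; forked duplex (20 bp + 30-nt ss tails) 200 nM, ATP 2 mM final; pH 8.0, 2 mM MgCl2, 2.5 ug/ml poly(dI-dC); 15 min compound preincubation; discontinuous kinetic read over 2 h at RT.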
GoLoco inh red = RGS12 GoLoco-Gai1 interaction inhibition. Potency, µM (series often up to 61.6 µM), for inactives: top-dose activity, negative = inhibition, actives largely listed as inhibitors. Gai1:RGS12 GoLoco peptide FP, rhodamine, 10 min. actives 0.44% (n = 230,000); active = well fitted inhibition curve with a large enough effect, not every such curve was filed as active; inactive = no such curve, though single readings can be large or run the other way; also: nearly all actives have a fitted effect of over 30% in size
L3MBTL1 inh = L3MBTL1 (human) inhibition | Q9Y468 | AlphaScreen L3MBTL1–H3K9me1 peptide binding | Potency, µM (titrated, usually from 57.1 µM), inactives show at the highest dose activity, negative = inhibition, actives largely listed as inhibitors | actives 0.66% (n = 230,000) | AID 485360; also: nearly all actives have a fitted effect of over 60% in size
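First, the protein-peptide complex forms for 30 min at room temperature (L3MBTL1 50 nM, biotinylated H3K9me1 peptide 75 nM). Next, compounds are pin-transferred and incubated 30 min. Finally, AlphaScreen beads are added and read after 30 min.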
* marks the source's active call; other numbers are inactive results; i = inactive; ? = inconclusive; nt = no result shown; ! = not active in a repeat; [ ] = dose if it differs, or a comment. This is one part of a sample in which hits are shown more often than they occur. Unless noted, calls follow the shape of the dose curve; as a rule, active = well fitted curve in the direction sought with a large enough effect; inconclusive = small, poorly fitted or top-dose-only effect, or another doubt; inactive = no such curve, though single readings can be large; an effect the other way counts as inactive or inconclusive. Unless noted, % is scaled to controls: 0 for no effect and ±100 for the full control effect; potency is read from the fitted curve at half-maximal effect.

SMILES	BLM helicase inh	APEX1 inh	JMJD2E inh	RECQ1 inh	GoLoco inh red	L3MBTL1 inh
CCOC(=O)C1CCCN(C(=O)c2cc(-c3ccco3)nc3ccccc23)C1 (stereo not drawn)	nt	8.4µM*	nt	nt	nt	3.5µM*
CCOC(=O)[C@@](C)(N)Cc1ccc(O)c(O)c1	nt	1%[21 µM]	nt	nt	nt	nt
C/C(=N/NC(=O)c1cc(O)c(O)c(O)c1)c1ccc([N+](=O)[O-])cc1	-20%	3%	-17%	-6%	-9%	18µM*
Nc1c(Br)cc(Br)cc1CNC1CCC(O)CC1 (stereo not drawn)	0%	22%	2%	-6%	20µM*!	12%
S=c1[nH]nc(-c2ccccn2)n1/N=C/c1ccc(Cl)cc1	-3%	6%	5%	-3%	2%	16µM*
Fc1ccc(Br)cc1C1C=C(c2ccc(Br)s2)Nc2ncnn21 (stereo not drawn)	-12%	-1%	28µM*	0%	2%	-5%
CCOC(=O)C1Nc2ccc(C(=O)O)cc2C2C=CCC12 (stereo not drawn)	9%	-9%	nt	nt	nt	-8%[2.29 µM]
O=C(Nc1ccc2nc(SCC(=O)N3CCCc4ccccc43)sc2c1)c1cccc(Cl)c1	-7%	nt	nt	nt	nt	nt
Clc1nssc1=Nc1ccc(Br)cc1	-4%	21%	11µM*	i	13%	nt
CCn1c2ccccc2c2cc(NC(=O)COC(=O)c3ccccc3F)ccc21	-1%	3%	-5%	3%	-6%	1%
CCOc1ccc(-c2csc(NC(=O)c3ccc(S(=O)(=O)N4CCc5ccccc5C4)cc3)n2)cc1	1%	-6%	?	0%	15%	3%
Cn1cccc1Cc1nnc(SCC(=O)N2CCc3ccccc32)n1-c1ccc(F)cc1	3%	-1%	0%	-13%	-1%	-8%
CC(C)C[C@H](NC(=O)[C@@H]1Cc2ccccc2CN1C(=O)OC(C)(C)C)C(=O)NCC1CCC(C(=O)O)CC1 (stereo partly drawn)	-4%	8%	25µM*	-3%	17%	nt
Cc1nc(N=Nc2cc(S(=O)(=O)O)ccc2S(=O)(=O)O)c(COP(=O)(O)O)c(C=O)c1O	88%	16µM*	?	-30%	3%	nt
O=c1cc(-c2ccccc2)oc2c(O)c(O)ccc12	4%	?	7.9µM*	-9%	-9%	nt
C=C1C(=O)O[C@H]2[C@H]1CC/C(C)=C\CC[C@@]1(C)O[C@@H]21	nt	2%[21 µM]	nt	nt	nt	nt
COc1cc(NC(=O)c2noc3c2CCc2ccccc2-3)cc(OC)c1OC	-11%	nt	nt	nt	nt	nt
CCN(CC)S(=O)(=O)c1cccc(C(=O)N/N=C/c2ccc(O)c(O)c2O)c1	-22%	-15%	7.9µM*	?	-5%	?
Oc1ccc(/C=N/NC(=S)NCCN2CCOCC2)c(O)c1	-3%	-3%	35µM*	-10%	-7%	22µM*
CC1(C)CC2(CC(c3ccccc3F)c3ccc(O)c(O)c3O2)NC(=S)N1 (stereo not drawn)	-14%	11%	10µM*	-9%	-23%	-22%
CCCc1ccc(O)c(N=Cc2cc(Br)cc(OCC)c2O)c1	-23%	1%	16µM*	-4%	168%	nt
CC1OC(Oc2c(-c3cc(O)c(O)c(O)c3)oc3cc(O)cc(O)c3c2=O)C(O)C(O)C1O (stereo not drawn)	-8%	7%	3%	1%	12%	?
O=C(CSc1nnc(-c2cccc(S(=O)(=O)N3CCCC3)c2)n1-c1ccccc1)Nc1ccc(Cl)cc1	nt	-3%	nt	nt	nt	nt
O/N=C/c1ccc2ccccc2n1	1%	5%	-5%	-2%	-3%	nt
Cc1cccc(C)c1NC(=O)CN(C)C(=O)c1cccc(-n2cccc2)c1	nt	?	nt	nt	nt	28µM*
